Assay [1] addresses N-terminal Xaa-Pro-Lys N-methyltransferase 1 (Homo sapiens) (UniProt Q9BV86). The assay can be described thus: qHTS Assay for Inhibitors of N-terminal methyltransferase 1 (NTMT1): LOPAC validation of the NTMT1 SAHH-coupled ThioGlo3 Assay (AID 1347143).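 Note: SAH from peptide methylation measured as thiol fluorescence via SAHH coupling and ThioGlo3; nearly all actives have a fitted effect of over 70% in size.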 Note: potency is the fitted concentration of half-maximal effect. A digest of the protocol: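 Steps: dispense 125nM NTMT1; pin-transfer test compounds at several concentrations, with 1uM RCC1-6 peptide as control; incubate 1 min; start with reagent holding 100uM SAM, 10uM SAHH, 15uM ThioGlo3; read at 0 and 30 min.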
For orientation: In qHTS, concentration-response curves come from the screen itself.

Assay [2] has as its system Zika virus NS2B-NS3 protease (unlinked). Description: Optimization of GU AMC qHTS for Zika virus inhibitors: Unlinked NS2B-NS3 protease assay (AID 1347151). Note: nearly all actives have a fitted effect of over 80% in size. Note: potency is the fitted concentration of half-maximal effect. In a few lines:
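Noncovalent complex of NS2B hydrophilic domain and NS3 protease domain, 25 nM final, in 10 mM Tris-HCl pH 8.0, 0.01% Tween 20. AMC fluorescence change over 15 min at room temperature was fitted to a 4-parameter Hill equation.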

In the next assay the target is Furin (Homo sapiens) (UniProt P09958). The assay can be described thus: Furin counterscreen qHTS for Zika virus inhibitors (AID 1347149).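 Note: purified recombinant full-length human furin enzyme at 5 nM; fluorescence gain from furin cutting a BOC-RVRR-AMC peptide substrate over 15 min; top concentration of the series differs between compounds; nearly all actives have a fitted effect of over 70% in size.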 A digest of the protocol: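 Counterscreen measures cleavage of 2 microM BOC-RVRR-AMC, below its ~15 microM Km, by 5 nM full-length human furin at pH 7.0 after a 15-min compound preincubation. Inhibition derives from the 15-min fluorescence increase at 37C.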
Furin (Homo sapiens), sequence (P09958 whole entry, looked up): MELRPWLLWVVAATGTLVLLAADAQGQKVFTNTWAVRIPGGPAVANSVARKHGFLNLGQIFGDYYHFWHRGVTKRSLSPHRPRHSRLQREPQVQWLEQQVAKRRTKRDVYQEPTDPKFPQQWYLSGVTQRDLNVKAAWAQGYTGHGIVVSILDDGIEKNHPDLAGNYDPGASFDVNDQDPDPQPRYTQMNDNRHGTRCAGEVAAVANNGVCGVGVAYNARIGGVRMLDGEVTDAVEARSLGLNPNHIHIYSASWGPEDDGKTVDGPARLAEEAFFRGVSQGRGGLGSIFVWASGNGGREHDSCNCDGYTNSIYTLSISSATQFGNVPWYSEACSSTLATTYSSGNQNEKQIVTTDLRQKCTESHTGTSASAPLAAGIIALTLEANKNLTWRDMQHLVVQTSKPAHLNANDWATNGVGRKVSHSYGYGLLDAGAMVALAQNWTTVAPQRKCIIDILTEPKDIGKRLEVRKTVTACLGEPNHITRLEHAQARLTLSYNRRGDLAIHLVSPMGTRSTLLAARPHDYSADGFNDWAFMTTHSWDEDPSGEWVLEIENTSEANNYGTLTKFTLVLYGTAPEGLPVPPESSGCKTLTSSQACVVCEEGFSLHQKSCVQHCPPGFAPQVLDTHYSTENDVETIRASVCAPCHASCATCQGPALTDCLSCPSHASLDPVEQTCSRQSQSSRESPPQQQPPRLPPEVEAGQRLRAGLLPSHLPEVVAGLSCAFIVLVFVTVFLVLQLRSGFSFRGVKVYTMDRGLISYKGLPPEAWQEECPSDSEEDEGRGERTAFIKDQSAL
(The purpose of a counterscreen is to sort out artefacts and off-target activity.)

For assay [3], the system named is Zika virus NS2B-NS3 protease (linked construct). Description: Confirmatory screen NINDS AMC qHTS for Zika virus inhibitors (AID 1347152). Note: nearly all actives have a fitted effect of over 70% in size. Note: potency is the fitted concentration of half-maximal effect. In a few lines: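 Purified NS2B-NS3 protease with NS2B hydrophilic domain linked to NS3 protease domain by flexible linker, 1 nM final in 10 mM Tris-HCl pH 8.0, 0.01% Tween 20. Compounds preincubated 15 min, room temperature; Bz-Nle-KRR-AMC 10 microM (Km 18.3 µM); 15-min fluorescence change, 4-parameter Hill fit.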

In assay [4] the test system is Zika virus NS2B-NS3 protease (unlinked complex). The assay can be described thus: Confirmatory screen GU AMC qHTS for Zika virus inhibitors (AID 1347153). Note: nearly all actives have a fitted effect of over 70% in size. A digest of the protocol: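 Unlinked enzyme 25 nM, Tris pH 8.0/0.01% Tween 20; cpd 15 min RT, dark; + AMC substrate 10 µM (Km 18.3 µM); 340/450 nm read at t0 and 15 min; % inhibition → 4-param fit.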

These results are taken from PubChem BioAssay (NCATS).

Records with an inconclusive call do not appear. Activity calls are given as the source filed them. Calls come from the whole dose curve; as a rule, active = well fitted curve in the direction sought with a large enough effect; inconclusive = small, poorly fitted or top-dose-only effect, or another doubt; inactive = no such curve, though single readings can be large; an effect the other way counts as inactive or inconclusive.

N-terminal Xaa-Pro-Lys N-methyltransferase 1 (Homo sapiens), sequence (Q9BV86 whole entry, looked up): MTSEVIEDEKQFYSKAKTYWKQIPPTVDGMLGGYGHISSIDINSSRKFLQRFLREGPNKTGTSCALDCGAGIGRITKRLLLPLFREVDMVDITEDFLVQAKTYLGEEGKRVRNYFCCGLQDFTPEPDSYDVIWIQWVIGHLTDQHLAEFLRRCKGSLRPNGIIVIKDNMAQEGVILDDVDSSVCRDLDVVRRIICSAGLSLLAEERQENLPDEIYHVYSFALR

Regarding `CNc1ccc2oc(C[C@H]3O[C@@]4(CC[C@H]3C)O[C@H]([C@H](C)C(=O)c3ccc[nH]3)[C@H](C)C[C@H]4C)nc2c1C(=O)O`, the values for the Potency in assay [1] and in assay [2] were 56.2 µM (active) and 23.8 µM (active), respectively.

Turning to `CC(Cc1ccc(OCC(=O)O)cc1)NCC(O)c1cccc(Cl)c1` (stereo not drawn), the Potency result in assay [1] and in assay [2] was “inactive” in each case.

Turning to `CC(C)(C)OC(=O)NC1[C@H]2CNC[C@@H]12` (stereo partly drawn), the Potency result in assay [1] and in assay [2] was “inactive” throughout.

In the case of `NCCCP(=O)(O)O`, the Potency entry in assay [1] and in assay [2] was “inactive” in each case.

`C[C@H](N)CN1CCc2ccc(Br)cc21`: the Potency result in assay [1] and in assay [2] was “inactive” each time.

Regarding `NC(C(=O)O)c1cc(=O)[nH]o1` (stereo not drawn), the Potency result in assay [1] and in assay [2] was “inactive” throughout.

For the compound `NC(=O)c1cc(N2CC2)c([N+](=O)[O-])cc1[N+](=O)[O-]`, the Potency entry in assay [1] and in assay [2] was “inactive” throughout.

Take `CCCN(CCC)C1CCc2cccc(O)c2C1` (stereo not drawn): the Potency result in assay [1] and in assay [2] was “inactive” each time.

For `CN1CCc2cc(O)cc3c2[C@H]1Cc1ccc(O)c(O)c1-3`, the values for the Potency in assay [1] and in assay [2] were 35.5 µM (active) and 23.8 µM (active), respectively.

As to `CN(N=O)c1cc(O)ccc1O`, the Potency in assay [1] was 3.55 µM (active). The Potency entry in assay [2] was “inactive”.

With `Oc1cc(Cl)c(Cl)cc1Cl`, the Potency result with Furin (Homo sapiens) was “inactive”.

As for `COc1ccc2c(c1O)-c1cccc3c1[C@@H](C2)N(C)CC3`, the figures for the Potency in assay [1] and in assay [2] were 56.2 µM (active) and 29.9 µM (active), respectively.

For the compound `CC[C@H](C)[C@H]1O[C@]2(C=C[C@@H]1C)C[C@@H]1C[C@@H](C/C=C(\C)[C@@H](O[C@H]3C[C@H](OC)[C@@H](O[C@H]4C[C@H](OC)[C@@H](O)[C@H](C)O4)[C@H](C)O3)[C@@H](C)/C=C/C=C3\CO[C@@H]4[C@H](O)C(C)=C[C@@H](C(=O)O1)[C@]34O)O2`, the Potency result (with Furin (Homo sapiens); in assay [2]) was “inactive” in each case.

Turning to `C[N+]1(C)CCOC(O)(c2ccc(-c3ccc(C4(O)C[N+](C)(C)CCO4)cc3)cc2)C1` (stereo not drawn), the Potency result in assay [1] and in assay [2] was “inactive” each time.

With `CN1CCc2cccc(Cl)c2CC1`, the Potency result in assay [1] and in assay [2] was “inactive” throughout.

As for `Nc1cc2c(ncn2CCOCP(=O)(O)O)c(=O)[nH]1`, the Potency entry in assay [1] and in assay [2] was “inactive” in each case.

With `C[C@@H]1[C@@H]2Cc3ccc(O)cc3[C@@]1(C)CCN2CC1CC1`, the Potency entry (with Furin (Homo sapiens); in assay [2]) was “inactive” in each case.

`OCc1cnc[nH]1`: the Potency result in assay [1] and in assay [2] was “inactive” in each case.

On to `C[N+](C)(C)CCOC(=O)CBr`, for which the Potency result in assay [1] and in assay [2] was “inactive” each time.

Consider `C#CCN[C@H](C)Cc1ccccc1`, for which the Potency entry in assay [1] and in assay [2] was “inactive” throughout.

Regarding `c1ccc2c(c1)[I+]c1ccccc1-2`, the Potency in assay [1] is 50.1 µM (active). Besides, the Potency entry in assay [2] is “inactive”.

For `C=CCN1C[C@@H](C)N([C@H](c2ccc(C(=O)N(CC)CC)cc2)c2cccc(OC)c2)C[C@@H]1C`, the Potency entry in assay [1] and in assay [2] was “inactive” throughout.

On to `COc1ccc(CNC(=O)/C=C/c2ccc3[nH]cc(CCN(C)C)c3c2)cc1`, for which the Potency entry in assay [1] and in assay [2] was “inactive” each time.

Turning to `CCCn1c(=O)c2[nH]c(C3CCCC3)nc2n(CCCOC(=O)c2ccc(S(=O)(=O)F)cc2)c1=O`, the Potency result in assay [1] and in assay [2] was “inactive” in each case.

As to `NC(Cc1cc(O)c(O)cc1O)C(=O)O` (stereo not drawn), the Potency was 44.7 µM (active) in assay [1] and 7.52 µM (active) in assay [2].

Consider `Cc1sc2ccccc2c1CC1=NCCN1`, for which the Potency was 79.4 µM (active) in assay [1] and 26.7 µM (active) in assay [2].

With `C[C@H](Cc1ccc2c(c1)OC(C(=O)O)(C(=O)O)O2)NC[C@H](O)c1cccc(Cl)c1`, the Potency result in assay [1] and in assay [2] was “inactive” each time.

As for `OC1CCCCC1N1CCC(c2ccccc2)CC1` (stereo not drawn), the Potency result in assay [1] and in assay [2] was “inactive” each time.

Regarding `C[N+](C)(C)CC#CCOC(=O)Nc1cccc(Cl)c1`, the Potency result in assay [1] and in assay [2] was “inactive” throughout.

For `O=C(NC1CN2CCC1CC2)c1cc2ccoc2cn1` (stereo not drawn), the Potency entry in assay [1] and in assay [2] was “inactive” in each case.

Turning to `C[C@@]1(C(=O)O)CC[C@]2(C)CC[C@]3(C)C4=CC(=O)c5cc(O)c(O)cc5[C@]4(C)CC[C@@]3(C)[C@@H]2C1`, the Potency entry (in the assay with Furin (Homo sapiens); in assay [3]; in assay [4]) was “inactive” throughout.

Take `CCCCCOc1cc2c(cc1-c1cc(/C=C/C(=O)O)ccc1O)C(C)(C)CCC2(C)C`: the Potency in assay [3] was 9.87 µM (active).
